# Experimental data: PubChem BioAssay
# The source made the active and inactive calls.
# How the values were obtained:
# [1] = system: Lefty1; assay: Lefty1 binders on small-molecule microarrays, primary screen, biochemical, small-molecule microarray, 635/667 nm fluorescence (AID 1139); conditions: small-molecule microarray binding, fluorescence 635/667; higher = more signal
# [2] = system: wheat germ agglutinin (Triticum aestivum), Alexa647-labelled; assay: wheat germ agglutinin binders on compound microarrays, profiling panel, artefact control for SMM control-protein annotation, biochemical, small-molecule microarray, 635/667 nm fluorescence (AID 1140); conditions: WGA-A647 binding, 635 nm fluorescence, higher = more signal;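 also: score merges 667 nm feature emission with signal to noise over triplicate slides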
# [3] = target: Luciferin 4-monooxygenase (Photinus pyralis) (UniProt P08659); assay: firefly luciferase enzyme inhibitors, primary screen, biochemical, luminescence, purified enzyme, 2006 set (AID 1141); conditions: SteadyGlo luminescence, 30 min, higher = more signal, called active from +8 up or from −8 down;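 also: cell-free assay with purified firefly luciferase at 100 ng per well in PBS; test concentration not given here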
# [4] = system: Wnt5a (protein binding on small-molecule microarray); assay: Wnt5a binders on small-molecule microarray, primary screen, biophysical, 635/667 nm fluorescence (AID 1142); conditions: 635 nm fluorescence, higher = more signal;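 also: fluorescence read at 667 nm with signal to noise per printed feature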
# [5] = cell viability in Huh7 cells, primary screen, cytotoxicity control for HCV replication inhibitor project, CellTiter-Glo luminescence, basal, 48 h (AID 1143); conditions: Huh7 HCV replicon, higher = more signal, called active from +8 up or from −8 down;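 also: Huh7 hepatoma cells carrying a hepatitis C replication reporter with no stimulus; test concentration not given here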
# [6] = CREB reporter modulators without forskolin, primary screen, cell-based, PC12, CRE-LacZ reporter, unstimulated (AID 1145); conditions: no forskolin, luminescence, 4.5 h, higher = more signal, called active from +8 up or from −8 down
# [7] = CREB reporter modulators under forskolin, primary screen, cell-based, PC12, CRE-LacZ reporter, forskolin-stimulated (AID 1146); conditions: luminescence, 4.5 h, higher = more signal, called active from +8 up or from −8 down;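 also: PC12 cells with 6xCRE LacZ reporter stimulated by forskolin 10 µM; beta-galactosidase reporter signal reflecting CREB driven transcription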
# [8] = target: Streptavidin (Streptomyces avidinii) (UniProt P22629); assay: streptavidin binders on small-molecule microarray, primary screen, artefact control for SMM compound annotation, biophysical, 635/667 nm fluorescence (AID 1147); conditions: streptavidin binding, higher = more signal;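 also: signal reflects streptavidin binding to arrayed compounds as a control protein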
# [9] = small-molecule binders of probe aInhba, primary screen, biochemical, small-molecule microarray, 635/667 nm fluorescence (AID 1148); conditions: higher = more signal;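 also: score merges 667nm spot fluorescence with signal-to-noise for antibody binding to printed compounds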
# [10] = target: Torsin-1A (Homo sapiens) (UniProt O14656); assay: torsin A binders from cell lysate, primary screen, small-molecule microarray, wild-type, 635/667 nm (AID 1149); conditions: COS7 hTOR1A-WT lysate, 635 nm fluorescence, higher = more signal
# [11] = target: Torsin-1A (Homo sapiens) (UniProt O14656); assay: small-molecule binders of mutant TOR1A in lysate, primary screen, cell lysate, small-molecule microarray, COS7 lysate, 635/667 nm fluorescence (AID 1150); conditions: COS7 hTOR1A mutant lysate, 635 nm fluorescence, higher = more signal;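 also: score pools 667 nm emission and signal to noise measuring lysate protein binding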
# [12] = system: Sonic hedgehog protein (Shh); assay: small-molecule binders of Shh protein, primary screen, biochemical, small-molecule microarray, 635/667 nm fluorescence (AID 1151); conditions: small-molecule microarray binding, 635 nm fluorescence; higher = more signal;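 also: Shh protein binding to compounds spotted on small-molecule microarray slides; score combines spot fluorescence intensity with signal-to-noise across triplicate slides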
# [13] = E. coli DRC41 culture turbidity changes, primary screen, E. coli filamentation inducer project, strain DRC41, OD650, 48 h (AID 1152);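 also: E. coli MC1000 strain DRC41 lacking acrAB efflux pump and sulA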; conditions: E. coli DRC41 (acrAB sulA), higher = more signal, called active from +8 up or from −8 down
# [14] = small-molecule binders of probe aLefty1, primary screen, biochemical, small-molecule microarray, 635/667 nm fluorescence (AID 1153); conditions: higher = more signal;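 also: score merges spot fluorescence with signal-to-noise ratio from the scanned slide images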
# [15] = PSAC antagonists in infected red cells, primary screen, cell-based, P. falciparum Indochina, OD700, 1 h (AID 1154); conditions: P. falciparum Indochina infected RBC osmotic lysis, higher = more signal, called active from +8 up or from −8 down
# [16] = PSAC antagonists in infected red cells, primary screen, cell-based, P. falciparum Indochina, OD700, 2 h (AID 1155);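 also: lysis reports solute entry through the parasite surface anion channel PSAC; channel blockers reduce lysis of infected cells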; conditions: P. falciparum Indochina infected erythrocytes, osmotic lysis OD700; higher = more signal, called active from +8 up or from −8 down
# [17] = osmotic lysis modulators in infected erythrocytes, primary screen, PSAC antagonist project, cell-based, P. falciparum Indochina, OD700, 3 h (AID 1156); conditions: higher = more signal, called active from +8 up or from −8 down
# [18] = PSAC antagonists in infected red cells, primary screen, cell-based, P. falciparum Indochina, OD700, 18 h (AID 1157); conditions: P. falciparum Indochina infected erythrocytes, osmotic lysis OD700, 18 h; higher = more signal, called active from +8 up or from −8 down
# [19] = modulators of S6 phosphorylation in cells, primary screen, cell-based, A549, cytoblot, luminescence, serum-stimulated (AID 1158); conditions: A549 phospho-S6 cytoblot, 5 h, higher = more signal;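 also: serum-stimulated A549 lung adenocarcinoma cells; signal is phosphorylated S6 detected by cytoblot immunostaining with HRP secondary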
# [20] = target: NADPH oxidase 2 (Homo sapiens) (UniProt P04839); assay: NOX2-dependent H2O2 signal modulators, primary screen, NOX inhibitor project, cell-based, HEK293-NOX2, PMA-stimulated, Amplex Red fluorescence (AID 1159); conditions: 45 min, higher = more signal, called active from +8 up or from −8 down; also: test concentration not given here
# Sequence of NADPH oxidase 2 (Homo sapiens) (P04839 whole entry, looked up): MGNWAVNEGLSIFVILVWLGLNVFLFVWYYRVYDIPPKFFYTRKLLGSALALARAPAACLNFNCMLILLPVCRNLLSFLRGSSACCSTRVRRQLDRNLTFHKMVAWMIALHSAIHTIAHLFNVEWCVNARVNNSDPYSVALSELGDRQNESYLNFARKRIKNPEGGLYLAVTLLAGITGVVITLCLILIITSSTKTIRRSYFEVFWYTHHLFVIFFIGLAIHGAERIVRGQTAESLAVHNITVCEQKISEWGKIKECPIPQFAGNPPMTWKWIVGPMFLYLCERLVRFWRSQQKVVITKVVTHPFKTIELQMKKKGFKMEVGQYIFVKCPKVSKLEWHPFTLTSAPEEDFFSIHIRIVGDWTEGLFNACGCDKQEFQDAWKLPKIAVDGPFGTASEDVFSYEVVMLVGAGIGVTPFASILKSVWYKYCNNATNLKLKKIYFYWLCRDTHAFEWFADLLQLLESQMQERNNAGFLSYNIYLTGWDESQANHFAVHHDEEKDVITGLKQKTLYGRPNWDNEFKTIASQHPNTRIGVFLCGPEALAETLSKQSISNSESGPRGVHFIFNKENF
# Sequence of Streptavidin (Streptomyces avidinii) (P22629 whole entry, looked up): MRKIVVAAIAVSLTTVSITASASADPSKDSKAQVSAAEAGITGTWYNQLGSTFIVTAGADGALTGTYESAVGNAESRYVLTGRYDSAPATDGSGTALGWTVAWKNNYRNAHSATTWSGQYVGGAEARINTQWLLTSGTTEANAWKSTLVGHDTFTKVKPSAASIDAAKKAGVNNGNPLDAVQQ
# Sequence of Luciferin 4-monooxygenase (Photinus pyralis) (P08659 whole entry, looked up): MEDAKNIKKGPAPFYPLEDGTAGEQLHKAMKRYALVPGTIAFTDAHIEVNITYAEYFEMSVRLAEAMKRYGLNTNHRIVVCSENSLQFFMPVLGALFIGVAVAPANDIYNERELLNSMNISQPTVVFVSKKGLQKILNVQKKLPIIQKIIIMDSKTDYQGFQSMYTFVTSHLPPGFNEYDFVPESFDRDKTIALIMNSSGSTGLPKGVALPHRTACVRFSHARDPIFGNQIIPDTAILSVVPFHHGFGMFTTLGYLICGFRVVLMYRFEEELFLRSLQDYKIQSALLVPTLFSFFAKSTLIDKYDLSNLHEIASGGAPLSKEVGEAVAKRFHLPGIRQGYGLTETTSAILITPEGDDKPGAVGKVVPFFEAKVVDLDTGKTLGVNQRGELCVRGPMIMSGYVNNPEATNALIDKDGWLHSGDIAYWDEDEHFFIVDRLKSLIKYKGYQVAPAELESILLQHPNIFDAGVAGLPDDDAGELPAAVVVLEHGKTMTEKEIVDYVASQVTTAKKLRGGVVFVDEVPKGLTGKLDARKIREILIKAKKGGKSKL
# Sequence of Torsin-1A (Homo sapiens) (O14656 whole entry, looked up): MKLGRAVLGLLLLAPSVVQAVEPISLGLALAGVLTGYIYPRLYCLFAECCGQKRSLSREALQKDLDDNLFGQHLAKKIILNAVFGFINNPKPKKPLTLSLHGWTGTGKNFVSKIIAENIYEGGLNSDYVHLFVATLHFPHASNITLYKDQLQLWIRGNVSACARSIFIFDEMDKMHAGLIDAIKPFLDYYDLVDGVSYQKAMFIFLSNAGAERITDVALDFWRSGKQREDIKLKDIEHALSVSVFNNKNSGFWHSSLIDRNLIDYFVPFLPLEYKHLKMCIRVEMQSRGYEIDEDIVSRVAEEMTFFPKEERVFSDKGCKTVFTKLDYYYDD
SMILES,composite z-score [1],composite z-score [2],z-score [3],composite z-score [4],z-score [5],z-score [6],z-score [7],composite z-score [8],composite z-score [9],composite z-score [10],composite z-score [11],composite z-score [12],z-score [13],composite z-score [14],z-score [15],z-score [16],z-score [17],z-score [18],z-score [19],z-score [20]
Cc1ccc(S[C@]2(C(=O)NCC(C)C)CC(=O)N(C(C)C)[C@@H]2c2ccc(CO)cc2)cc1,-0.477,-1.76,-0.204 (inactive),0.114,-4.95 (inactive),0.182 (inactive),-0.838 (inactive),-1.13,0.0464,0.234,0.0167,-0.305,2.67 (inactive),-0.191,1.73 (inactive),-0.147 (inactive),-0.651 (inactive),-1.54 (inactive),3.27,0.827 (inactive)
[N-]=[N+]=NCc1ccccc1C[C@@]1(C(=O)O)N=C(c2ccc(OCCCO)cc2)O[C@@H]1c1ccccc1,-0.771,1.1,-1.05 (inactive),0.0855,-0.563 (inactive),-0.137 (inactive),0.718 (inactive),0.246,-0.0421,-0.233,0.0019,-0.515,0.706 (inactive),-0.0654,15.1 (active),2.07 (inactive),0.912 (inactive),0.199 (inactive),0.218,1.07 (inactive)
COCCCNC(=O)[C@@]1(Cc2ccccc2)N=C(c2ccc(OCCCO)cc2)O[C@H]1c1ccccc1N=[N+]=[N-],0.269,1.15,-4.34 (inactive),0.834,-4.48 (inactive),1.74 (inactive),-1.74 (inactive),0.356,0.49,0.544,0.449,0.475,1.78 (inactive),0.826,29.6 (active),27.1 (active),3.66 (inactive),1.92 (inactive),0.98,-0.14 (inactive)
C=CC[C@]1(C(=O)N2CCCCC2)COC(c2ccc(OCCCO)cc2)=N1,-0.45,-1.3,-2.65 (inactive),0.0945,-4.06 (inactive),1.08 (inactive),-1.78 (inactive),-0.712,-0.128,-0.273,-0.204,0.0166,0.924 (inactive),0.0391,24.9 (active),12 (active),4.37 (inactive),0.866 (inactive),0.826,-3.2 (inactive)
O=C(O)[C@H]1C[C@H]2C(=O)N[C@@H](Cc3ccccc3)C(=O)N2[C@H]1c1ccc(O)cc1,0.438,0.302,-1.3 (inactive),0.0525,-0.423 (inactive),0.826 (inactive),-0.83 (inactive),-0.0681,0.0228,0.563,0.458,1.24,0.763 (inactive),-0.0162,2.03 (inactive),-0.0251 (inactive),-7.14 (inactive),-0.139 (inactive),0.432,1.53 (inactive)
O=C1O[C@H](c2ccccc2)[C@H](c2ccccc2)N2[C@H]1[C@@H](C(=O)Nc1nc3ccccc3s1)[C@]1(C(=O)Nc3ccc(C#CCCO)cc31)[C@H]2c1ccccc1OCCO,0.287,1.3,-1.14 (inactive),0.81,-2.88 (inactive),0.182 (inactive),-0.428 (inactive),1.11,0.279,0.795,0.778,0.384,2.34 (inactive),0.634,2.76 (inactive),2.95 (inactive),1.4 (inactive),1.69 (inactive),0.503,0.146 (inactive)
C=CCC(OC(C)=O)[C@@H]1[C@@H](N(Cc2cccc3ccccc23)C(=O)Cc2ccc(OC)cc2)c2cc(OCCCO)ccc2N1C(=O)Cc1ccc(OC)cc1 (stereo not given in full),-0.392,0.349,-0.369 (inactive),-0.143,-0.627 (inactive),1.78 (inactive),-1.2 (inactive),0.131,-0.0986,0.271,-0.482,0.0188,2.17 (inactive),0.051,1.62 (inactive),0.317 (inactive),0.119 (inactive),0.506 (inactive),0.623,0.459 (inactive)
C=CCNC(=O)[C@H]1[C@@H]2C(=O)O[C@@H](c3ccccc3)[C@@H](c3ccccc3)N2[C@@H](c2ccccc2OCCO)[C@]12C(=O)N(C(=O)OCCOC)c1ccc(C#CCCO)cc12,0.817,0.958,-1.66 (inactive),0.641,-3.68 (inactive),0.472 (inactive),3.22 (inactive),0.876,0.561,1.02,0.546,0.861,1.4 (inactive),1.12,2.84 (inactive),1.32 (inactive),-0.383 (inactive),0.875 (inactive),0.0195,1.74 (inactive)
C=C(/C(=C/C[C@H](OC(=O)c1ccncc1)c1cccc(OCCO)c1)c1cc(C(=O)OC)ccc1OC)C(C)C,0.411,0.844,-0.979 (inactive),-0.158,-2.09 (inactive),8.57 (active),-0.669 (inactive),0.0287,-0.05,0.607,0.568,0.948,1.17 (inactive),-0.0984,10.2 (active),-0.289 (inactive),1.66 (inactive),-1.19 (inactive),0.402,1.62 (inactive)
CCOC(=O)C[C@H]1[C@H](OC(=O)Cc2ccc3c(c2)OCO3)[C@@H](NC(=O)c2ccc3ccccc3c2)c2cc(OCCCO)ccc2N1C(=O)c1ccc2ccccc2n1,0.37,1.06,-1.25 (inactive),0.0364,-2.81 (inactive),7.41 (inactive),-1.37 (inactive),0.398,0.219,0.0253,0.107,0.555,0.869 (inactive),0.169,11.8 (active),1.44 (inactive),-0.859 (inactive),0.0679 (inactive),1.49,0.0194 (inactive)
CO[C@H]1O[C@H](CO)[C@@H](OC(=O)Nc2ccccc2)[C@H](OC(=O)Nc2ccc3c(c2)OCO3)[C@H]1OC(=O)Nc1ccc2c(c1)OCO2,0.345,0.571,-1.63 (inactive),0.229,-3.58 (inactive),0.754 (inactive),-2.46 (inactive),0.142,-0.018,0.505,0.781,0.739,2.12 (inactive),0.57,4.45 (inactive),-0.359 (inactive),0.0835 (inactive),-1.81 (inactive),1.21,-3.84 (inactive)
[N-]=[N+]=NCc1ccccc1C[C@]1(C(=O)NCc2ccccc2)N=C(c2ccc(OCCCO)cc2)O[C@H]1c1ccccc1,-1.17,1.24,-1.19 (inactive),0.46,-4.02 (inactive),1.11 (inactive),-1.14 (inactive),0.532,0.216,-0.265,0.765,-0.948,1.78 (inactive),0.832,10.9 (active),1.53 (inactive),3.76 (inactive),-0.605 (inactive),1.09,-0.425 (inactive)
CCCCC(=C=CC[C@@H](O)c1ccc(OCCO)cc1)C[C@@H](O)c1cc(Cl)cc(Cl)c1O,0.255,1.21,-3.02 (inactive),0.145,-2.71 (inactive),14.3 (active),-2.04 (inactive),0.414,0.0536,-0.0726,1.01,0.184,1.55 (inactive),-0.147,20.3 (active),4.24 (inactive),1.41 (inactive),0.159 (inactive),0.903,0.444 (inactive)
CN1C=C(C(=O)OCCS(C)(=O)=O)C(C(=O)OCCS(C)(=O)=O)=CC(CCCO)=CC1c1cccs1 (stereo not given),1.07,-0.485,-1.52 (inactive),0.131,-0.894 (inactive),5.95 (inactive),-1.56 (inactive),-0.0015,-0.299,0.408,0.0286,1.05,0.302 (inactive),-0.0011,1.91 (inactive),-1.53 (inactive),-0.727 (inactive),-1.71 (inactive),-0.496,0.92 (inactive)
CO[C@H]1O[C@H](CO)[C@@H](OC(=O)Nc2ccccc2)[C@H](OC(=O)Nc2ccccc2-c2ccccc2)[C@H]1OC(=O)Nc1ccccc1-c1ccccc1,0.601,1.19,-0.864 (inactive),0.289,-5.87 (inactive),1.56 (inactive),0.028 (inactive),0.787,-0.0506,0.56,0.679,0.877,0.663 (inactive),0.302,3.27 (inactive),-0.843 (inactive),-1.21 (inactive),-1.81 (inactive),0.668,-6.45 (inactive)
CC(C)CNC(=O)[C@@H]1c2ccccc2C(=O)N(Cc2ccc(OC(F)(F)F)cc2)[C@H]1c1ccc(CO)cc1,1.52,0.75,-1.25 (inactive),0.314,-2.27 (inactive),-0.646 (inactive),-1.28 (inactive),0.941,0.25,0.864,0.72,2.02,3.99 (inactive),0.315,2.06 (inactive),-0.18 (inactive),0.209 (inactive),-0.657 (inactive),1.69,-1.43 (inactive)
